Entries with a potency or affinity are not part of this list.

Sequence of Protein translocase subunit SecA (Escherichia coli (strain K12)) (P10408 whole entry): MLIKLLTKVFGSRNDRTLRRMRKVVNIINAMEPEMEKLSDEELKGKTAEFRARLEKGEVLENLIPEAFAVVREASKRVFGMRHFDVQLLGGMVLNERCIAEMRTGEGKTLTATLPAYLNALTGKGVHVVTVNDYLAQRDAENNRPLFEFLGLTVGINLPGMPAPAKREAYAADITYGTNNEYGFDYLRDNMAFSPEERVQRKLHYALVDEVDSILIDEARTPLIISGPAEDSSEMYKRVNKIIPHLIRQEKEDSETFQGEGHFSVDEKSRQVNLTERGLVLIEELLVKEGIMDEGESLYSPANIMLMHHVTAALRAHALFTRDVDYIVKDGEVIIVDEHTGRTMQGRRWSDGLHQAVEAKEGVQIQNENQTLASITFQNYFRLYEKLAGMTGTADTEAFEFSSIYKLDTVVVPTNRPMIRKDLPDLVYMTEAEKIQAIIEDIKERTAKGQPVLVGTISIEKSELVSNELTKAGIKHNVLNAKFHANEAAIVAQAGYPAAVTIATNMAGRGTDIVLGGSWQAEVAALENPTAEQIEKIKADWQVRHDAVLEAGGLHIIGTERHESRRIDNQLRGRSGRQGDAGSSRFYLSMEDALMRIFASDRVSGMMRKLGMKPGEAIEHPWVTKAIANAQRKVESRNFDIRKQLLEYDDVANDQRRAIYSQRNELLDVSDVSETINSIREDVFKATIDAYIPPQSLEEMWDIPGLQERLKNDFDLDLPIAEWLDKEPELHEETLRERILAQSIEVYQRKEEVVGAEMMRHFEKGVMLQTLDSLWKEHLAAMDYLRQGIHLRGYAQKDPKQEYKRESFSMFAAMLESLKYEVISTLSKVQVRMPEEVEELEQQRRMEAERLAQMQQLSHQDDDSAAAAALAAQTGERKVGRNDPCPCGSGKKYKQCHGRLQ

This assay addresses Protein translocase subunit SecA (Escherichia coli (strain K12)) (UniProt P10408). The experiment in a line: Assay to Identify E. coli SecA ATPase Inhibitors. In kind it is functional. Set-up: scale not given: direction of the effect not stated beside the values. The settings on record: 30 µM.
Turning to `N#Cc1ccc(N2CCCN(C(=O)CC3CCCO3)CC2)cc1` (stereo not given), the Percent Effect is -4.45%.
As to `O=c1ccc(-c2cccs2)nn1CN1CCN(Cc2ccccc2)CC1`, the Percent Effect was -4.73%.
The same measure for `Cc1ccc(C(=O)NS(=O)(=O)c2cc(Cl)ccc2Cl)c(=O)[nH]1`: -2.59%.
With `Cc1nccn1C1CCCN(C(=O)c2cc(O)nc3ccccc23)C1` (stereo not given), the Percent Effect is -2.57%.
Take `CCCc1n[nH]c(C2CN(C(=O)c3cc(F)ccc3OC)CCO2)n1` (stereo not given): the Percent Effect is -5.9%.
Take `Cc1cnn(CC2CCCN2CCCc2nc3ccccc3o2)c1` (stereo not given): the Percent Effect was -6.63%.
Next, `CC(=O)N1CC(Cc2nccc3ccn(C)c23)C1`: -2.79%; `CC(c1ccc(Cl)cc1)N1CCN(CCNS(C)(=O)=O)CC1` (stereo not given): -4%.
`CCn1ccnc1-c1nc2cc(S(=O)(=O)N3CCCC3)ccc2n1C`: the Percent Effect was -6.04%.
Next, `Cc1ccc(CNCc2ccc(-n3nc(C)cc3C)nc2)cc1`: -1.16%.
The same measure for `CC(C)Oc1cccc(C(=O)C2CCCN(C(=O)c3ccccn3)C2)c1` (stereo not given): -2.58%; for `CCCS(=O)(=O)N1CCOCC2(CCN(c3ccccn3)C2)C1` (stereo not given): -1.74%.
The same measure for `CC(C)Oc1cccc(CNC(=O)NC(C)(C(=O)O)c2ccco2)c1` (stereo not given): -2.82%; for `O=C(Nc1cccc(CN2CCOC2=O)c1)N1CCSCC1`: -1.53%.
On to `Cc1cc(C)cc(NC(=O)CN2CCCC(n3cncn3)C2)c1` (stereo not given), for which the Percent Effect is -3.62%.
In the case of `Cc1ncsc1CN1CC[C@H]2C(=O)N(c3ccccc3)CCO[C@H]2C1`, the Percent Effect was -1.58%.
In the case of `CCc1nccn1C1CCCN(C(=O)c2ccc3c(c2)OCO3)C1` (stereo not given), the Percent Effect is -3.94%.
For the molecule `CCN(CC)CC(=O)NCCc1csc(N2CCCC2)n1`, the Percent Effect was -3.47%.
For the molecule `COc1cc(NC(=O)c2cc(C)sc2C)c(C(=O)N(C)C)cc1OC`, the Percent Effect turned out to be 0.25%.
With `O=C(Cn1ccc2sccc2c1=O)NCc1ccc2c(c1)OCO2`, the Percent Effect is -3.35%.

Values taken from ChEMBL document CHEMBL3988442, “University of Dundee, Small-Polar-MMV Screening Library” (2021).
